Source: PubChem (National Center for Advancing Translational Sciences (NCATS))
NIH3T3 tox – Cytotoxic Profiling in NIH 3T3 Cell Line of Diverse Libraries Using Quantitative High-Throughput Screening; 4.3% of 94,000 active; NIH 3T3 viability, CellTiter-Glo ATP luminescence, 48-72 h; AID 1345082, 2018; Potency, µM (highest dose often 96.7 µM), for the others: top-dose activity change, negative = cytotoxicity, actives largely listed as inhibitors; further: nearly all actives have a fitted effect of over 55% in size
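NIH 3T3 cells at 400 cells/well received 23 nL of compound by pintool and were incubated 48 or 72 h at 37 °C. Viability was read as ATP-coupled CellTiter-Glo luminescence.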
NPR1 antag – Natriuretic polypeptide receptor (hNpr1) antagonism - Primary qHTS; Potency, µM (series often up to 46.3 µM), without a hit: at the highest dose activity change, negative = inhibition, most hits filed as inhibitors; AID 1347048, 2019; HEK293 hNpr1 GloSensor cGMP, ANP-stimulated luminescence; 1.6% of 76,000 active; Atrial natriuretic peptide receptor 1 (Homo sapiens), P16066; calls by dose curve; further: nearly all actives have a fitted effect of over 60% in size
Target sequence (P16066 whole entry, looked up): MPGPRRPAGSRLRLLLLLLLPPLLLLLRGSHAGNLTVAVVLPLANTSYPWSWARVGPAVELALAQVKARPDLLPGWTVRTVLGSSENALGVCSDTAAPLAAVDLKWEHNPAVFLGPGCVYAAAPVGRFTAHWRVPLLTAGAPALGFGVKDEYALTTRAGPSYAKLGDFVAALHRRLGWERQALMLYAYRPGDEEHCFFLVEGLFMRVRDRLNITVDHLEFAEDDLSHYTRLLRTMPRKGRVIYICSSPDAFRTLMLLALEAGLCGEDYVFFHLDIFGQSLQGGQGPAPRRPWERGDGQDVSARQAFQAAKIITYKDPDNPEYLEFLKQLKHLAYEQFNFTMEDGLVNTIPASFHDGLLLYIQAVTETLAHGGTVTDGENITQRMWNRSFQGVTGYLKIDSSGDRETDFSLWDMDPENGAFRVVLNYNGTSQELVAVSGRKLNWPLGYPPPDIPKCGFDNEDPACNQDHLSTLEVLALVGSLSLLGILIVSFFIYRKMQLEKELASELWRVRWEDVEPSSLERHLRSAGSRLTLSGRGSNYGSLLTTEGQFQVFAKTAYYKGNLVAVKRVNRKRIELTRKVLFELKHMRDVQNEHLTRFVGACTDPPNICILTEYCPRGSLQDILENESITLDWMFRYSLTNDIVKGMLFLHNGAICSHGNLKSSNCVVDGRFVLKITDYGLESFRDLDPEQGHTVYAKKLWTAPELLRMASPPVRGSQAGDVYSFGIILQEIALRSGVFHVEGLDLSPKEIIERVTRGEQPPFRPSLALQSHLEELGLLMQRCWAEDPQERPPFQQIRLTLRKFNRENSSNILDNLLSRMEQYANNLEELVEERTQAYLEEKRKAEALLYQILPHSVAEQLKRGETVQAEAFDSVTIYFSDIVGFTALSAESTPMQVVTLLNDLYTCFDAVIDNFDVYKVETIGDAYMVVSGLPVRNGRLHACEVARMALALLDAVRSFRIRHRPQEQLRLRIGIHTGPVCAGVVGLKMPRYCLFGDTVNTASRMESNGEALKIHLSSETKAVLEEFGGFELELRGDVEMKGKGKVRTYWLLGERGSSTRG
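Compound pre-incubated 30 min at room temperature on GloSensor-loaded HEK293 cells stably carrying hNpr1 and the pGS-40F cGMP biosensor. Stimulation uses hNppA at 0.1 nM final; luminescence is taken at baseline and 20 min post-agonist.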
HEK293 tox – Cytotoxic Profiling in HEK 293 Cell Line of Diverse Libraries Using Quantitative High-Throughput Screening | Potency, µM (titrated, usually from 115 µM), without a hit: at the highest dose activity change, negative = cytotoxicity, actives largely listed as inhibitors | AID 1345083, 2018 | HEK 293 viability, ATP luminescence (CellTiter-Glo), 48-72 h | 6.6% of 94,000 active; further: nearly all actives have a fitted effect of over 60% in size
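Pintool-delivered compounds were incubated with HEK 293 cells (250 cells/well) at 37 degree Celsius for 48 or 72 hr. ATP-dependent luminescence (CellTiter-Glo) then reported remaining viable cells.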
Luciferase inh – Firefly luciferase inhibition profiling of diverse chemical library using quantitative high-throughput screening. AID 1347043, 2019. purified P. pyralis luciferase, luminescence, biochemical. 2.5% of 76,000 active. Potency, µM (titrated, usually from 115 µM), actives largely listed as inhibitors. Luciferin 4-monooxygenase (Photinus pyralis), P08659; further: nearly all actives have a fitted effect of over 65% in size
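FLuc 10nM, D-luciferin 10uM, ATP 10uM, Mg acetate 10mM, Tris acetate pH 7.5, Tween/BSA; cpd qHTS; enzyme added last; CCD luminescence.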
* hit, by the source's call; [ ] = dose if it differs, or a comment. Only some compounds are listed: those with a hit (about 11% of all), similar ones and a draw of the others. Unless noted, the call rests on the fitted dose curve; in most records, active means well fitted curve in the direction sought with a large enough effect; inconclusive means small, poorly fitted or top-dose-only effect, or another doubt; inactive means no such curve, though single readings can be large; an effect the other way counts as inactive or inconclusive. On the % scale 0 is the no-effect control and ±100 the full control effect; potency means the concentration at half of the fitted maximal effect.

Screening COc1ccccc1C(=O)N1CCCC1C(=O)N1CCC(N2CCCC2=O)CC1 (stereo unspecified) returned NIH3T3 tox inactive and HEK293 tox -6%.
O=C(C1CCCN1C(=O)C1CC1)N1CCC(N2Cc3ccccc3C2=O)CC1 (stereo unspecified) was read as NIH3T3 tox -5% and HEK293 tox -8%.
Screening O=C(NC1CCCC1)N1CCCN(c2ccc3nnc(-c4ccccc4)n3n2)CC1 returned NIH3T3 tox inconclusive and HEK293 tox -18%.
Screening COc1ccc(-c2cc(-c3ccc4cn[nH]c4c3)cn3cncc23)cc1 returned NIH3T3 tox 79µM*, NPR1 antag -14%[70.6 µM], HEK293 tox 71µM* and Luciferase inh inconclusive.
Cc1ccc(Nc2ccnc(N3CCCC3C(=O)N3CCN(C)CC3)n2)cc1 (stereo unspecified) was read as NIH3T3 tox -26% and HEK293 tox -29%.
Cc1ccccc1CN1CCCC(CCNS(=O)(=O)C2CC2)C1 (stereo unspecified) was read as NIH3T3 tox -1%, NPR1 antag -1%, HEK293 tox -11% and Luciferase inh inactive.
O=C1NCc2ccccc2CC12CCN(Cc1ccc(Oc3ccccc3)cc1)C2 (stereo unspecified) was read as NIH3T3 tox 32µM* and HEK293 tox inconclusive.
Screening O=C(c1nc(-c2ccccc2)c2ccccn12)N1CCN(c2ncccn2)CC1 returned NIH3T3 tox -21%, NPR1 antag 2%, HEK293 tox 79µM* and Luciferase inh inactive.
O=c1c2c(n(Cc3ccccc3)n1-c1ccccc1)CN(Cc1ccc3[nH]ccc3c1)CC2 was read as NIH3T3 tox inconclusive, NPR1 antag -1%[70.6 µM], HEK293 tox inconclusive and Luciferase inh inactive.
Screening O=C(NCc1ccccc1)C1CCN(C(=O)c2ncn3c2COC(c2ccc(F)cc2)C3)CC1 (stereo unspecified) returned NIH3T3 tox inactive, NPR1 antag 5%, HEK293 tox 7% and Luciferase inh inconclusive.
COc1cc(CN2CCCC(COc3ccccc3C(=O)NC(C)C)C2)ccc1O (stereo unspecified) was read as NIH3T3 tox -28% and HEK293 tox inconclusive.
For O=C1CC(c2ccccc2)N(Cc2ccncc2)CCCN(C(=O)Cc2cccnc2)CCN1 (stereo unspecified) the results were NIH3T3 tox -8%, NPR1 antag 5%, HEK293 tox -18% and Luciferase inh inactive.
For CCC1(O)CCC12CCN(C(=O)Cc1cccnc1)CC2 (stereo unspecified) the results were NIH3T3 tox -19%, NPR1 antag -1%, HEK293 tox -6% and Luciferase inh inactive.
`COc1ccc(-c2cc(C[C@@H]3C[C@H](NC(=O)c4ccccc4)C3(C)C)no2)cc1` gave NIH3T3 tox inconclusive, NPR1 antag inconclusive, HEK293 tox inconclusive and Luciferase inh inactive.
Screening COc1ccc(CC(=O)NC2CCN(c3cc(-c4ccc(Cl)cc4)[nH]n3)CC2)cc1 returned NIH3T3 tox inconclusive, NPR1 antag inconclusive, HEK293 tox inconclusive and Luciferase inh inactive.
Screening CC(C)Cc1cc(C(=O)NCc2nc(Cc3cccs3)no2)on1 returned NIH3T3 tox -15%, NPR1 antag 4%, HEK293 tox -9% and Luciferase inh inactive.
`COc1ccc(NC(=O)C2(C)CCc3cnc(NCc4ccccc4)nc32)cn1` (stereo unspecified) gave NIH3T3 tox 13µM*, NPR1 antag -1%[70.6 µM], HEK293 tox inconclusive and Luciferase inh inactive.
O=C(CNC(=O)c1ccc(-c2cnc3ccccc3c2)cc1)NCc1ccc2c(c1)OCO2 was read as NIH3T3 tox -26% and HEK293 tox 50µM*.
`O=[S+]([O-])(c1ccccc1)N1CCNc2cnc(Nc3cccc(F)c3)nc2C1` gave NIH3T3 tox inconclusive, NPR1 antag inconclusive, HEK293 tox 89µM* and Luciferase inh inactive.
`O=C1c2cc(N3CCOCC3)nc(-c3ccc(F)cc3)c2CN1Cc1ccccc1` gave NIH3T3 tox inconclusive, NPR1 antag -22%[70.6 µM], HEK293 tox inconclusive and Luciferase inh inactive.
For COc1ccc(NC(=O)C2(C)CN(C)Cc3ccc(NCc4ccccc4)nc32)cn1 (stereo unspecified) the results were NIH3T3 tox 79µM*, NPR1 antag -17%[70.6 µM], HEK293 tox 79µM* and Luciferase inh inactive.
For COc1ccc(C2Cn3nnc(C(=O)N4CCN(C(=O)c5c(F)cccc5F)CC4)c3CO2)cc1 (stereo unspecified) the results were NIH3T3 tox inconclusive, NPR1 antag -2%, HEK293 tox inconclusive and Luciferase inh inactive.
`O=C(NC[C@H]1OC[C@@H](N(Cc2ccccc2)Cc2ccccc2)[C@@H]1O)Nc1ccccc1` gave NIH3T3 tox inconclusive, NPR1 antag -13%[70.6 µM], HEK293 tox 79µM* and Luciferase inh inactive.
For Cc1ccc(-c2ccc(CN)cc2)cc1Cl the results were NIH3T3 tox 32µM* and HEK293 tox 32µM*.
For CCc1nc2c(c(-c3ccc(Cl)cc3)n1)CCN(Cc1cccc3ccccc13)CC2 the results were NIH3T3 tox -23%, NPR1 antag 0%, HEK293 tox 45µM* and Luciferase inh inactive.
`CC(=O)N1CCN(c2nc3c(s2)CC(C(=O)Nc2ccc(F)c(Cl)c2)CC3)CC1` (stereo unspecified) gave NIH3T3 tox 20µM*, NPR1 antag inconclusive, HEK293 tox 7.9µM* and Luciferase inh inactive.
O=C(C1CCCC1)N1CCCC1C(=O)N1CCCC1c1nc2ccncc2[nH]1 (stereo unspecified) was read as NIH3T3 tox -9% and HEK293 tox 0%.
`Cc1nn(-c2ccccc2)c2c1C(C)N(C1CCCN(C(=O)C(C)(C)C)C1)C2=O` (stereo unspecified) gave NIH3T3 tox -20% and HEK293 tox -20%.
CCCNc1cc(N2CCC(CCC(=O)Nc3cccc(C)c3)CC2)ncn1 was read as NIH3T3 tox 0%, NPR1 antag -23%, HEK293 tox inactive and Luciferase inh 20µM*.
For CN1CCC(NC(=O)c2ccc3c(c2)N(S(=O)(=O)c2ccccc2F)CC3)CC1 the results were NIH3T3 tox inconclusive, NPR1 antag -2%, HEK293 tox inconclusive and Luciferase inh inactive.
